Among the data in paper PMC7862700, “An all-to-all approach to the identification of sequence-specific readers for epigenetic DNA modifications on cytosine” are binding signal values, retold here.

What all share (experiment): DAPPL (digital affinity profiling via proximity ligation, sequencing); 10 mM Tris-HCl pH 7.5, 50 mM NaCl, 1 mM DTT, 4% glycerol, room temperature, 30 min; GST-TFs on glutathione beads, 16-mer random dsDNA library, 0.1% formaldehyde crosslink after washing; high values mean tight binding
Holding throughout (settings): protein: recombinant; tags: N-terminal GST; dsDNA, one strand shown

One test concerns the target T1, FLI1 (Homo sapiens, UniProt Q01543 1-452).
T1 sequence: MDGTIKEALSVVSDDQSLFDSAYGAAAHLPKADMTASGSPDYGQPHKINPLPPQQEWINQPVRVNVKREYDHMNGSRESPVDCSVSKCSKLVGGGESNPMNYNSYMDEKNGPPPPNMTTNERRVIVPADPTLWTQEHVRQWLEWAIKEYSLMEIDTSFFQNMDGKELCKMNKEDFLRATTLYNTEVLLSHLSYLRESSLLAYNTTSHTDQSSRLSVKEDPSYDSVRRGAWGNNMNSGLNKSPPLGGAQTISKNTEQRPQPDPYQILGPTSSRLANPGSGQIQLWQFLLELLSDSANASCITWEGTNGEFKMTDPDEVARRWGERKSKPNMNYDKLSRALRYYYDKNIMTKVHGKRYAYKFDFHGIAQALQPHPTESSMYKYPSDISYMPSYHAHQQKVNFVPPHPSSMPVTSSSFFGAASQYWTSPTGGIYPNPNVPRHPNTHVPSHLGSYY
The essentials:
(§1)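 Yeast served to express human transcription factors as GST fusions, which were then captured on glutathione beads and labelled with DNA barcodes. Pooled with a tag-only sample, they were incubated with 200 nmole of a 16-mer random double-stranded DNA library for 30 min at room temperature in Tris/NaCl/DTT/glycerol buffer, washed, crosslinked with 0.1% formaldehyde, ligated by proximity, amplified by PCR and sequenced. Dividing each hexamer's read frequency for a factor by its frequency for the tag-only sample gives the binding signal.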

A further test deals with T2, ELK1 (Homo sapiens, UniProt P19419 1-428).
T2 sequence: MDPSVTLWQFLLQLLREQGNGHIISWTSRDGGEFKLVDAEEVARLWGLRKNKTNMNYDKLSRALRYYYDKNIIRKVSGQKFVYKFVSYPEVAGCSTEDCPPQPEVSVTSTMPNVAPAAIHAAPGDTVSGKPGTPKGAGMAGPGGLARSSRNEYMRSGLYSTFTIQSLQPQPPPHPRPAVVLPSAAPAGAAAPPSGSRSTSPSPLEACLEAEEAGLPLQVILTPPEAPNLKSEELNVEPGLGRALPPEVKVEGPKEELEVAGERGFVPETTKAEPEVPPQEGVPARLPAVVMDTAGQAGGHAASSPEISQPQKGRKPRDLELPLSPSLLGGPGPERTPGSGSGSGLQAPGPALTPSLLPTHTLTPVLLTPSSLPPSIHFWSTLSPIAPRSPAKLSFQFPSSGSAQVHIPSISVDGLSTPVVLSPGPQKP
A digest of the protocol: as §1

Another test concerns the target T3, GABPA (Homo sapiens, UniProt Q06546 1-454).
T3 sequence: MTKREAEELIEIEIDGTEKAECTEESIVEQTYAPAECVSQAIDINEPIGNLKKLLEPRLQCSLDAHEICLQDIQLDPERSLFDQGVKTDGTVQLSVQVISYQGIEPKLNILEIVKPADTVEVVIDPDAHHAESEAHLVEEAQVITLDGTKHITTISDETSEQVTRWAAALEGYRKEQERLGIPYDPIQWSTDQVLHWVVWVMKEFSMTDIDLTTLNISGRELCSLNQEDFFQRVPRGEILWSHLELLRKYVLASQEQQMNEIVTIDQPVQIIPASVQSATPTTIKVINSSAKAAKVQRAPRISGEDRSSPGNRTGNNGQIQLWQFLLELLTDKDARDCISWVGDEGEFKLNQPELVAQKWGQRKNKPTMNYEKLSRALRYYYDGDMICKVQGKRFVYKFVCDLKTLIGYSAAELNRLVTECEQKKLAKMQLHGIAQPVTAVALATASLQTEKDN
A digest of the protocol:
as §1

Another test has as its target T4, ERG (Homo sapiens, UniProt P11308 1-479).
T4 sequence: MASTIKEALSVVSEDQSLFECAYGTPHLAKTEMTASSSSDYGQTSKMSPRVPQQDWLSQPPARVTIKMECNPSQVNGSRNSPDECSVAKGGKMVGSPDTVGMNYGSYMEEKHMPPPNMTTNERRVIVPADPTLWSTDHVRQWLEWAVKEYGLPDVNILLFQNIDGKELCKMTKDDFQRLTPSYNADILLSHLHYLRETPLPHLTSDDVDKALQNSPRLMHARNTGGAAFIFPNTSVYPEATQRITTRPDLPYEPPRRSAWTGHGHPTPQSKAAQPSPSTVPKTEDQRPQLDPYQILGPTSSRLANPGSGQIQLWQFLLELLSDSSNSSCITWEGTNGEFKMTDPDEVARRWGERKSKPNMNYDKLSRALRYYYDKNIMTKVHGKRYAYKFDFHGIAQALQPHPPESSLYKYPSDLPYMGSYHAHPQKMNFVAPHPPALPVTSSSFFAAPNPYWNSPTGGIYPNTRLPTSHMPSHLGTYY
The essentials:
as §1

For a further test, the target named is ELF1 (Homo sapiens, UniProt P32519 1-619). The essentials:
as §1

The next test has as its target T5, EHF (Homo sapiens, UniProt Q9NZC4 1-300).
T5 sequence: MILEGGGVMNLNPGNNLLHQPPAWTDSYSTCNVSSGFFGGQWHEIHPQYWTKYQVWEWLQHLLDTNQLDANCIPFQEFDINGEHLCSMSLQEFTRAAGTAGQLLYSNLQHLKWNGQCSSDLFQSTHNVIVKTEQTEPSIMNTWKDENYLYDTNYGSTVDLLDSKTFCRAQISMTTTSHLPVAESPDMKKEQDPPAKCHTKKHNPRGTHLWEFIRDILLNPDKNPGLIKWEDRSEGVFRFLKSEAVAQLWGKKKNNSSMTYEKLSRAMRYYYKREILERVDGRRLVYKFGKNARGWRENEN
A digest of the protocol: as §1

The next test concerns the target SPI1 (Homo sapiens, UniProt P17947 1-270). A digest of the protocol:
as §1

The next test deals with SPIB (Homo sapiens, UniProt Q01892 1-262). A digest of the protocol:
as §1

A further test addresses T6, ELK3 (Homo sapiens, UniProt P41970 1-407).
T6 sequence: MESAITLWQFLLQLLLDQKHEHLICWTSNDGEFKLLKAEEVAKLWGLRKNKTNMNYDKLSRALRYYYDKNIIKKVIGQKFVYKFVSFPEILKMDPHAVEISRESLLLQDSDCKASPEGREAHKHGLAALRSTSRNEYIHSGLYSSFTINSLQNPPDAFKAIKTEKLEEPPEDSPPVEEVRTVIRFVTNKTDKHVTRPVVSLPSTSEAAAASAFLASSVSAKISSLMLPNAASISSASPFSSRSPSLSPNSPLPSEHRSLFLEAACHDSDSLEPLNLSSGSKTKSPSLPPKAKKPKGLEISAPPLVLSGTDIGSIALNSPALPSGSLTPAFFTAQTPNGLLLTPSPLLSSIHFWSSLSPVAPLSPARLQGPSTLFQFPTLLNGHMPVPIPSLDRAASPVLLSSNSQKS
A digest of the protocol:
as §1

SPIB, sequence (Q01892 whole entry): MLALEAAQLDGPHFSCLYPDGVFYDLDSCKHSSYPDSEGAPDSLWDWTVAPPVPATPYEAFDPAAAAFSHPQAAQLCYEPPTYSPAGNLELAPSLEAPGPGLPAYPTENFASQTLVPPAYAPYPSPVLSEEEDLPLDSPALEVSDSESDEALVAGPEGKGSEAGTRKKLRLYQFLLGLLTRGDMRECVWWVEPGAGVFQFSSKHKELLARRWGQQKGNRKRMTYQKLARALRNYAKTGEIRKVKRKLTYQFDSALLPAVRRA
ELF1, sequence (P32519 whole entry): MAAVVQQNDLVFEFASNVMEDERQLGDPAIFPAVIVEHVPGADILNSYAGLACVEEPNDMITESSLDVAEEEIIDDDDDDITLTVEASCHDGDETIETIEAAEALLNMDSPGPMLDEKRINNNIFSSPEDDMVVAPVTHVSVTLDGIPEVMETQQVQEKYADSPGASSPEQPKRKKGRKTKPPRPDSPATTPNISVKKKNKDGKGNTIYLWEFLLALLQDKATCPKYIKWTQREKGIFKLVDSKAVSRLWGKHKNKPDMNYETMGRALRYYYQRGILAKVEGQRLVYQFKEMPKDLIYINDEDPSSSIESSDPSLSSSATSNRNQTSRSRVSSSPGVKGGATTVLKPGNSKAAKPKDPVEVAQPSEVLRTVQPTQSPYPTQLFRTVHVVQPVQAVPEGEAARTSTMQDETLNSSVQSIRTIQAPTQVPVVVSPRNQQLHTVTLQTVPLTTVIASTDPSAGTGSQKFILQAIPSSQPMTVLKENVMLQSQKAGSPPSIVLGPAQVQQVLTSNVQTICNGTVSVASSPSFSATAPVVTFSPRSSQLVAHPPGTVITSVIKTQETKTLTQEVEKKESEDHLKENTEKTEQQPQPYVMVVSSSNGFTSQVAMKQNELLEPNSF

For CCCTAT, the binding signal in the test with FLI1 is 1.33 fold enrichment (6-mer frequency, TF over GST control); with ELK1, 1.33 fold enrichment (6-mer frequency, TF over GST control); with GABPA, 1.32 fold enrichment (6-mer frequency, TF over GST control); with ERG it was 1.32 fold enrichment (6-mer frequency, TF over GST control); with ELF1, 1.32 fold enrichment (6-mer frequency, TF over GST control); in the test with EHF, 1.25 fold enrichment (6-mer frequency, TF over GST control). Further, the binding signal was 1.45 fold enrichment (6-mer frequency, TF over GST control) in the test with SPI1; 1.35 fold enrichment (6-mer frequency, TF over GST control) with SPIB; 1.46 fold enrichment (6-mer frequency, TF over GST control) with ELK3.

Consider TACGAT, for which the binding signal was 1.14 fold enrichment (6-mer frequency, TF over GST control) with FLI1; 1.09 fold enrichment (6-mer frequency, TF over GST control) with ELK1; 1.17 fold enrichment (6-mer frequency, TF over GST control) in the test with GABPA; 1.11 fold enrichment (6-mer frequency, TF over GST control) with ERG; 1.11 fold enrichment (6-mer frequency, TF over GST control) with ELF1; 1.03 fold enrichment (6-mer frequency, TF over GST control) with EHF. Further, the binding signal was 1.09 fold enrichment (6-mer frequency, TF over GST control) with SPI1; 1.14 fold enrichment (6-mer frequency, TF over GST control) with SPIB; 1.09 fold enrichment (6-mer frequency, TF over GST control) in the test with ELK3.

Consider ATTTAT, for which the binding signal in the test with FLI1 was 1.41 fold enrichment (6-mer frequency, TF over GST control); with ELK1, 1.48 fold enrichment (6-mer frequency, TF over GST control); with GABPA it was 1.35 fold enrichment (6-mer frequency, TF over GST control); with ERG, 1.33 fold enrichment (6-mer frequency, TF over GST control); in the test with ELF1 it was 1.32 fold enrichment (6-mer frequency, TF over GST control); with EHF, 1.45 fold enrichment (6-mer frequency, TF over GST control). Also, the binding signal with SPI1 is 1.43 fold enrichment (6-mer frequency, TF over GST control); with SPIB it was 1.46 fold enrichment (6-mer frequency, TF over GST control); with ELK3, 1.49 fold enrichment (6-mer frequency, TF over GST control).

Consider ATCTAG, for which the binding signal with FLI1 is 1.12 fold enrichment (6-mer frequency, TF over GST control); with ELK1, 1.16 fold enrichment (6-mer frequency, TF over GST control); with GABPA it was 1.12 fold enrichment (6-mer frequency, TF over GST control); with ERG, 1.1 fold enrichment (6-mer frequency, TF over GST control); in the test with ELF1, 1.1 fold enrichment (6-mer frequency, TF over GST control); in the test with EHF, 1.14 fold enrichment (6-mer frequency, TF over GST control). Moreover, the binding signal with SPI1 was 1.14 fold enrichment (6-mer frequency, TF over GST control); with SPIB, 1.2 fold enrichment (6-mer frequency, TF over GST control); with ELK3, 1.23 fold enrichment (6-mer frequency, TF over GST control).

With TCCTGT, the binding signal was 1.8 fold enrichment (6-mer frequency, TF over GST control) in the test with FLI1; 1.72 fold enrichment (6-mer frequency, TF over GST control) in the test with ELK1; 1.69 fold enrichment (6-mer frequency, TF over GST control) with GABPA; 1.94 fold enrichment (6-mer frequency, TF over GST control) in the test with ERG; 1.71 fold enrichment (6-mer frequency, TF over GST control) in the test with ELF1; 1.67 fold enrichment (6-mer frequency, TF over GST control) with EHF. Besides, the binding signal in the test with SPI1 was 1.99 fold enrichment (6-mer frequency, TF over GST control); with SPIB, 1.88 fold enrichment (6-mer frequency, TF over GST control); with ELK3, 1.88 fold enrichment (6-mer frequency, TF over GST control).

Take GTAATA: the binding signal in the test with FLI1 is 1.12 fold enrichment (6-mer frequency, TF over GST control); with ELK1 it was 1.21 fold enrichment (6-mer frequency, TF over GST control); with GABPA, 1.09 fold enrichment (6-mer frequency, TF over GST control); in the test with ERG, 1.15 fold enrichment (6-mer frequency, TF over GST control); with ELF1 it was 1.15 fold enrichment (6-mer frequency, TF over GST control); in the test with EHF, 1.2 fold enrichment (6-mer frequency, TF over GST control). The binding signal is 1.11 fold enrichment (6-mer frequency, TF over GST control) in the test with SPI1; 1.24 fold enrichment (6-mer frequency, TF over GST control) in the test with SPIB; 1.01 fold enrichment (6-mer frequency, TF over GST control) with ELK3.

Regarding TTATAC, the binding signal is 1.55 fold enrichment (6-mer frequency, TF over GST control) in the test with FLI1; 1.42 fold enrichment (6-mer frequency, TF over GST control) with ELK1; 1.39 fold enrichment (6-mer frequency, TF over GST control) with GABPA; 1.35 fold enrichment (6-mer frequency, TF over GST control) with ERG; 1.4 fold enrichment (6-mer frequency, TF over GST control) in the test with ELF1; 1.42 fold enrichment (6-mer frequency, TF over GST control) with EHF. Further, the binding signal in the test with SPI1 was 1.3 fold enrichment (6-mer frequency, TF over GST control); with SPIB it was 1.43 fold enrichment (6-mer frequency, TF over GST control); in the test with ELK3 it was 1.35 fold enrichment (6-mer frequency, TF over GST control).

TGGTAA: the binding signal was 1.28 fold enrichment (6-mer frequency, TF over GST control) with FLI1; 1.33 fold enrichment (6-mer frequency, TF over GST control) with ELK1; 1.32 fold enrichment (6-mer frequency, TF over GST control) with GABPA; 1.28 fold enrichment (6-mer frequency, TF over GST control) with ERG; 1.28 fold enrichment (6-mer frequency, TF over GST control) with ELF1; 1.37 fold enrichment (6-mer frequency, TF over GST control) with EHF. In addition, the binding signal with SPI1 is 1.28 fold enrichment (6-mer frequency, TF over GST control); with SPIB, 1.4 fold enrichment (6-mer frequency, TF over GST control); with ELK3, 1.32 fold enrichment (6-mer frequency, TF over GST control).
